Results on 14 sequences are retold here after the supplement of paper PMC6555819.

Holding throughout (test): PBM binding z-score (relative to random genomic background probes); higher = stronger binding; sequences stand for … in GC…GCGATTGACAGCGTAGAATGAAGG
Experiment [1] relates to RARb homodimer (NR concentration 270 nM). Put shortly: (§1)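 Custom Agilent 4×180K protein-binding microarrays carried double-stranded probes, each with a 34-nt variable region. These regions held direct-repeat seeds, single-nucleotide variants, half-site ablations and random human genomic background sequences. Ligand-free nuclear receptor dimers were incubated on the arrays for 1 h, antibodies against each partner (one per run) detected binding, and scanned fluorescence was regression-normalized. Binding z-scores take the random background probes as reference.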

Experiment [2] concerns RARg:RXRa (NR concentration 270 nM, RXRa partner concentration 90 nM). In outline: as §1
The subject of experiment [3] is RARg homodimer (NR concentration 270 nM). In outline:
as §1

In experiment [4] the test system is RXRa DBDmut IVT, anti-RXR (DBD mutation: RXRa K156A/R161A, NR concentration 90 nM). Put shortly:
as §1

Experiment [5] concerns RXRa homodimer (NR concentration 180 nM). In outline:
as §1

The subject of experiment [6] is THRa:RXRa (NR concentration 90 nM, RXRa partner concentration 90 nM). In outline: as §1
For experiment [7], the system named is THRa homodimer (NR concentration 90 nM). Put shortly:
as §1

Experiment [8] relates to VDR homodimer (NR concentration 270 nM). Put shortly: as §1

Consider CCTACTGGGCCACCAGGTCATTGATATCAACGTT, for which the PBM binding z-score in experiment [1] is 2.62; in experiment [2], 2.19; in experiment [3] it was 2; in experiment [4] it was -0.211; in experiment [5] it was 1.43; in experiment [6], 2.94. Moreover, the PBM binding z-score was determined as 2.63 in experiment [7] and 1.77 in experiment [8].

With CCGAGTGGGTTATGGGGCATTCAGGCAACGGTGA, the PBM binding z-score is 0.766 in experiment [1]; -0.124 in experiment [2]; -0.0615 in experiment [3]; -1.08 in experiment [4]; 0.212 in experiment [5]; 0.303 in experiment [6]. Also, the PBM binding z-score in experiment [7] worked out at 0.614; in experiment [8] it was 0.328.

Turning to AGAATGAGGTTTTACGTAGATCAGGGAAGAAAGT, the PBM binding z-score is -0.169 in experiment [1]; -0.132 in experiment [2]; 0.114 in experiment [3]; 0.185 in experiment [4]; -0.108 in experiment [5]; 0.3 in experiment [6]. Further, the figures for the PBM binding z-score in experiment [7] and in experiment [8] were 0.0915 and 0.172, respectively.

On to TCTCGGTGGACACGAAAGGTCAGAGCTCGACATC, for which the PBM binding z-score in experiment [1] turned out to be 4.36; in experiment [2] it was 4.38; in experiment [3], 4.33; in experiment [4], 0.665; in experiment [5], 4.52; in experiment [6], 2.96. Further, the PBM binding z-score in experiment [7] was determined as 0.543; in experiment [8] it was 0.45.

Take ACTAGCAGGCCAGGTTTGGGTCACTCAAACAAAG: the PBM binding z-score is 1.92 in experiment [1]; 1.47 in experiment [2]; 0.836 in experiment [3]; -0.798 in experiment [4]; 0.628 in experiment [5]; 2.11 in experiment [6]. Moreover, the PBM binding z-score in experiment [7] was 0.999; in experiment [8], -0.155.

With CCGACTTGGGCAGAAAGGTTACCATACCATCCGG, the PBM binding z-score is 1.52 in experiment [1]; 0.806 in experiment [2]; 0.702 in experiment [3]; -0.476 in experiment [4]; 1.3 in experiment [5]; 0.651 in experiment [6]. For the same sequence, the PBM binding z-score in experiment [7] was -0.379; in experiment [8], -0.411.

For CCTCGGAGGACAGAAGGGCAGAGCTGTCCGCTTT, the PBM binding z-score in experiment [1] is 0.947; in experiment [2] it was 0.328; in experiment [3], 0.965; in experiment [4], -0.318; in experiment [5] it was -0.72; in experiment [6], -0.248. For the same sequence, the PBM binding z-score is -1.05 in experiment [7] and -0.623 in experiment [8].

Take TATCCAGGGTCAAAGGCCAGAGTACGAATGTCGA: the PBM binding z-score in experiment [1] came to 3.6; in experiment [2], 5.88; in experiment [3], 5.26; in experiment [4], 2.94; in experiment [5], 7.51; in experiment [6], 3.75. The PBM binding z-score in experiment [7] was determined as 1.3; in experiment [8], 3.46.

As to CCGACTGGGGCAGAAAGGTTTCCATACCATCCGG, the PBM binding z-score in experiment [1] was 0.129; in experiment [2] it was -0.218; in experiment [3], 0.0471; in experiment [4] it was -0.768; in experiment [5], -0.284; in experiment [6] it was -1.38. The values for the PBM binding z-score in experiment [7] and in experiment [8] were -0.951 and -0.664, respectively.

Take AATACAGGGTCATCGTAGGGCAGAGTACGCACAG: the PBM binding z-score in experiment [1] is 3.67; in experiment [2], 6.04; in experiment [3] it was 5.73; in experiment [4], 3.64; in experiment [5], 7.22; in experiment [6], 4.59. The PBM binding z-score in experiment [7] is 1.42; in experiment [8], 3.02.

In the case of CTCGAAGGGTCGTGCTCAGGTGAGTATACCAAAC, the PBM binding z-score was found to be 1.59 in experiment [1]; 3.39 in experiment [2]; 2.01 in experiment [3]; 1.01 in experiment [4]; 2.52 in experiment [5]; 3.65 in experiment [6]. Also, the PBM binding z-score in experiment [7] worked out at 0.851; in experiment [8], 0.628.

As for GCAGACAGGTGAAACGCAAGTAACTCAGGGTGGC, the PBM binding z-score in experiment [1] is -0.222; in experiment [2] it was 0.227; in experiment [3], 0.311; in experiment [4] it was -0.514; in experiment [5] it was 0.606; in experiment [6], 0.23. Also, the PBM binding z-score is -0.701 in experiment [7] and -0.62 in experiment [8].

As for AATACAGGGTCCCTAGGCCAGAGTAGGTACGAAT, the PBM binding z-score is -0.162 in experiment [1]; 0.119 in experiment [2]; 0.25 in experiment [3]; -0.442 in experiment [4]; 0.211 in experiment [5]; 0.106 in experiment [6]. For the same sequence, the PBM binding z-score in experiment [7] was -0.229; in experiment [8], 0.0969.

For the sequence GGATCGAGGGCAAGTTGATAGCAGAGTTTGATGG, the PBM binding z-score amounted to 1.54 in experiment [1]; 1.6 in experiment [2]; 1.96 in experiment [3]; 1.95 in experiment [4]; 0.72 in experiment [5]; 1.26 in experiment [6]. Further, the results for the PBM binding z-score in experiment [7] and in experiment [8] were 0.374 and 2.06, respectively.
